Data on 66 compounds can be found in PubChem BioAssay AID2685 (National Center for Advancing Translational Sciences (NCATS), 2010).

Among all 320,000 compounds or so, about 2,100 (0.66%) were called active. Inconclusive results (about 53%) are left out. The call rests on the fitted dose curve; in most records, active means well fitted inhibition curve with a large enough effect in the signal ratio, with a control signal flat (not every such curve was filed as active); inconclusive means small, poorly fitted or top-dose-only effect, or effect the other way, or a change in a side signal; inactive means flat fitted curve, though single readings scatter; the % refers to the signal ratio. For the sample, actives were picked, then their nearest neighbours and some compounds at random.
Potency means the concentration at half of the fitted maximal effect.

The experiment can be described thus: qHTS Assay for Lipid Storage Modulators in Drosophila S3 Cells.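 On cell number change: cells counted by Cell Tracker Red CMTPX staining in the red channel.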 On lipid storage change, negative = inhibition: on the % scale 0 is the no-effect control and ±100 the full control effect. The settings on record: BODIPY lipid droplet fluorescence, 18-24 h, cells fed with added oleic acid; cell number change: measured here: cell count max response; series mostly up to 46.1 µM. The procedure, abridged: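 Drosophila S3 cells loaded with oleic acid (400 uM, as added) and compounds at several concentrations; lipid droplets imaged by 488-nm laser-scanning cytometry, 500–530 nm intensity and object ratio to cell channel. Percent activity normalized to 20 uM Triacsin C.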
Turning to `CC(C)Oc1ccc(C(=O)N2CCN(C(=O)c3ccco3)CC2)cc1`, the Potency result is “inactive” and the cell number change is 19.8%. The corresponding values for `Cc1cccc(NC(=O)c2c(C)nc3ccccn23)c1` are “inactive” and 6.85%.

For the compound `CCn1c(=S)[nH]c2cc(C(=O)OC)ccc2c1=O`, the Potency result is “inactive” and the cell number change came to 11.1%. The corresponding values for `O=C(CCN1C(=O)/C(=C/c2ccc(F)cc2)SC1=S)N[C@@H](CO)Cc1ccccc1` are 29.1 µM (active) and -1.15%. Regarding `Cc1ccc(C)c(N(CC(=O)NC2CCCCC2)C(=O)c2csnn2)c1`, the Potency entry was “inactive” and the cell number change is 7.08%. The corresponding values for `Cc1ccc2[nH]c(=O)c(CN(CC3CCCO3)C(=O)c3cccs3)cc2c1` (configuration not stated) are “inactive” and 31.3%. On to `Nn1c(SCC(=O)Nc2ccc3c(c2)OCO3)nnc1-c1cccc(Cl)c1`, for which the Potency entry is “inactive” and the cell number change was 0.909%. The corresponding values for `O=c1[nH]c2ccccc2nc1/C=C(\O)C(F)F` are “inactive” and 13.5%. In the same order, the values of `Cc1ccccc1CS(=O)(=O)CCC(=O)NCc1ccccn1` are “inactive” and -19.8%.

Regarding `COC(=O)c1ccccc1CSc1nsc(C)c1C#N`, the Potency was 9.2 µM (active) and the cell number change was 26.2%. Consider `Nc1ccc(-c2nnc(-c3ccccc3)o2)cc1`, for which the Potency is 18.4 µM (active). On the same count and under the same terms, the value for `Cc1ccc(S(=O)(=O)N2CCc3ccccc3C2CN2C(=O)c3ccccc3C2=O)cc1` (configuration not stated) was “inactive”. As to `CC(=O)Nc1ccc(NC(=O)COC(=O)/C=C/c2ccc3c(c2)OCO3)cc1`, the Potency is 5.17 µM (active) and the cell number change turned out to be -1.06%.

Regarding `CNCc1ccccc1OCC(=O)Nc1ccccc1`, the Potency result was “inactive” and the cell number change is -38.8%. The corresponding values for `COc1cc(CO)c(Br)cc1OCC(=O)Nc1ccccc1C` are “inactive” and -15.6%. The corresponding values for `CCOC(=O)CN(C(=O)CSc1nnc(CNc2ccc(C)cc2C)n1CC)c1ccccc1` are “inactive” and -14.6%. As for `COc1ccc(CNC(=O)[C@H](C)NC(=O)C2CCN(S(=O)(=O)c3ccc(F)cc3)CC2)cc1`, the Potency was 18.4 µM (active) and the cell number change was 3.44%.

Take `COc1ccc(N(CC(=O)Nc2ccc(OC)cc2OC)S(=O)(=O)c2ccccc2)cc1`: the Potency result was “inactive” and the cell number change came to -4.04%. Consider `NS(=O)(=O)c1ccc(CNC(=O)CSc2nc3ccc(Cl)cc3[nH]2)cc1`, for which the Potency entry is “inactive” and the cell number change was -16.1%. With `Cc1cc(=O)[nH]c(SCC(=O)O)c1C#N`, the Potency result was “inactive” and the cell number change is -1.88%. Turning to `CCN1C(=O)[C@@H]2[C@@H](c3ccc(-c4ccc5c(c4)OCO5)c(OC)c3)N3CCCC[C@@]3(C(=O)OC)[C@@H]2C1=O`, the Potency entry is “inactive”. Take `COc1cc(CC(=O)NCc2ccco2)cc(OC)c1OC`: the Potency result is “inactive”. Turning to `Cc1c(C(=O)NCc2cccnc2)oc2ccc(S(=O)(=O)N3CCCCCC3)cc12`, the Potency result is “inactive”. As to `N=c1oc2c3c4c(cc2cc1C(=O)Nc1ccccc1)CCCN4CCC3`, the Potency was 5.8 µM (active) and the cell number change was 5.35%. The corresponding values for `CCOc1ccccc1Oc1nc(-c2ccccc2O)nc2ccccc12` are “inactive” and 16.3%. As for `CCNc1nc(N)nc(-c2cc(Cl)ccc2OC)n1`, the Potency is 3.66 µM (active) and the cell number change was -11.6%. For the compound `CCOC(=O)c1oc2ccccc2c1COC(=O)CNC(=O)c1ccccc1`, the Potency result is “inactive” and the cell number change is -8.09%. The corresponding values for `c1ccc2c(N3CCCCC3)nnc(N3CCCCC3)c2c1` are 23.1 µM (active) and 9%. Regarding `O=C(COc1ccc(S(=O)(=O)N2CCOCC2)cc1)Nc1ccccc1F`, the outcome is “inactive [at 0.0737 µM]”. On to `CCCN1Cc2cccc(C(=O)NCCCOC(C)C)c2C1=O`, for which the Potency entry was “inactive” and the cell number change worked out at 2.03%. As for `CCOC(=O)c1[nH]c(C)c(C(=O)NC2CCCCCC2)c1C`, the Potency entry is “inactive” and the cell number change is -7.97%. The corresponding values for `CNc1oc(C)nc1S(=O)(=O)c1ccccc1` are 32.6 µM (active) and 3.59%. Regarding `c1ccc(N2CCN(CCc3nnc4n3CCCCC4)CC2)cc1`, the Potency result was “inactive” and the cell number change was 1.29%. The corresponding values for `COc1ccccc1NC(=O)c1nc(S(=O)(=O)Cc2ccccc2)ncc1Cl` are “inactive” and -4.72%. For `Cc1c(C(=O)NCCCN2CCCC2=O)oc2ccc(S(=O)(=O)N3CCOCC3)cc12`, the Potency entry is “inactive” and the cell number change came out at -0.135%.

Regarding `CCN(CC)c1ccc(/C=C2/C(=O)ON=C2C)cc1`, the Potency is 9.2 µM (active) and the cell number change is -20.6%. Turning to `Cc1ccc2c(CN3CCOCC3)cc(=O)oc2c1`, the Potency entry is “inactive” and the cell number change is 3.55%. The corresponding values for `c1ccc(C[n+]2c(-c3ccccc3)csc2Nc2ccccc2)cc1` are “inactive” and -10.6%. The corresponding values for `NC(=O)N/N=C(/CCCCCC/C(=N\NC(N)=O)c1ccccc1)c1ccccc1` are “inactive” and 2.15%. In the same order, the values of `COc1ccc(CC(=O)Nc2nc(-c3ccc(OC)c(OC)c3)cs2)cc1OC` are “inactive” and -7.98%. For the compound `COc1ccc(-c2cc(C)no2)cc1S(=O)(=O)N(C)c1ccc(C)cc1`, the Potency result was “inactive” and the cell number change is -26.4%. Take `COCC(=O)Nc1ccc(Br)c(C)c1`: the cell number change came to 9.41% and the lipid storage change, negative = inhibition is 14.1% [at 9.22 µM] (inactive). In the case of `COc1ccc(NC2CC(=O)N(c3cccc(C)c3)C2=O)cc1` (configuration not stated), the Potency entry is “inactive” and the cell number change worked out at -0.809%. With `C=CCn1c(CNC(=O)c2ccccc2F)nnc1SCC(=O)NC(C)c1ccccc1` (configuration not stated), the Potency entry was “inactive” and the cell number change is 1.35%.

With `CCc1ccc(OCC(=O)N(C)CCC#N)c(Br)c1`, the Potency result is “inactive”.

Regarding `CCC(=O)Nc1ccc(-c2nnc(SCC(=O)Nc3nccs3)n2C)cc1`, the Potency result is “inactive” and the cell number change came to 0.852%. The corresponding values for `CCOc1ccc(S(=O)(=O)N2CCC(C(=O)N3CCN(Cc4ccccc4)CC3)CC2)cc1` are “inactive” and -0.232%.

Regarding `O=C(NCc1ccccc1)c1onc(CSc2nc3ccccc3[nH]2)c1C(=O)NCc1ccccc1`, the Potency is 14.6 µM (active) and the cell number change turned out to be -26.6%. The corresponding values for `Cc1ccsc1/C=N/n1cnnc1` are “inactive” and 4.23%. The corresponding values for `CCCOc1ccc(S(=O)(=O)NNC(=O)c2cc3ccccc3o2)cc1` are “inactive” and -21.5%.

In the case of `COc1cccc(NC(=O)c2ccc(CN3CCc4ccccc4C3)cc2)c1`, the Potency result was “inactive” and the cell number change is 26.4%. On to `O=C(CN1CCN(c2ccc(O)cc2)CC1)Nc1cc(S(=O)(=O)N2CCCC2)ccc1Cl`, for which the Potency entry is “inactive” and the cell number change came out at -1.92%.

With `CC1(C)O[C@H]2CC(=O)OC[C@@]23C1CC(=O)[C@]1(C)C3CC[C@@]2(C)[C@H](c3ccoc3)OC(=O)[C@H]3O[C@]321` (some centres not stated), the Potency result is “inactive”. Regarding `Cc1cccc(C2c3[nH]c4ccccc4c3CCN2Cc2cccn2-c2ncccn2)c1` (configuration not stated), the Potency result is “inactive” and the cell number change is -27.2%. For `CCOc1ncccc1C(=O)Nc1cccc(C(=O)Nc2cccc(S(=O)(=O)CCO)c2)c1`, the Potency entry is “inactive” and the cell number change was -9.36%. In the same order, the values of `Cc1cc(Cl)ccc1NC(=S)NCCCN1CCCC1=O` are “inactive” and 7.04%. The corresponding values for `Cn1c(SCc2ccccn2)nc2c1c(=O)[nH]c(=O)n2C` are 2.59 µM (active) and 0.681%. The corresponding values for `O=C(CCN1CCN(C(=O)c2ccccc2)CC1)c1ccc(Br)cc1` are “inactive” and 16%.

For the compound `CC12CN3CC(C)(CN(C1)C3c1ccc(F)cc1)C2` (configuration not stated), the Potency is 0.731 µM (active) and the cell number change is -6.72%. In the same order, the values of `O=C(CSc1ncnc2c1nnn2Cc1ccccc1)NC1CCCC1` are “inactive” and -1.92%. With `CCOc1ccc(N=C2NC(=O)/C(=C/C(=O)OC)S2)cc1`, the Potency was 25.9 µM (active). As for `O=C1CC2(CCN(C(=O)c3ccc(Br)cc3)CC2)Oc2ccccc21`, the Potency result was “inactive” and the cell number change turned out to be -15.2%. In the same order, the values of `COc1ccc(C(=O)O)cc1S(=O)(=O)Nc1cccc(C(F)(F)F)c1` are 29.1 µM (active) and -15.9%. With `Cc1ccc(NC(=O)c2cccs2)cc1[N+](=O)[O-]`, the Potency entry is “inactive” and the cell number change is -1.31%.

As to `CN(C)S(=O)(=O)N1CCN(C(=O)c2ccccc2Cl)CC1`, the Potency entry was “inactive”. `O=C1CCCN1CCCNS(=O)(=O)c1ccc(Cl)c(C(=O)N2CCOCC2)c1`: the Potency was 23.1 µM (active) and the cell number change is -15.3%.
